Screening data (PubChem)
In the library only some 11% were active in any assay of this set; here they are far more common.
Pf growth 48h: P. falciparum growth inhibition at 48 hours (one generation); P. falciparum luciferase growth in erythrocytes, 48 h; Potency, µM (top dose mostly 28.7 µM), usual class: inhibitors; 310,000 tested, 5.9% active; AID 504832
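Luciferase-expressing parasites in RBCs, 2% Hct / 0.1% parasitemia final; RPMI 1640 + 0.5% Albumax; 37 C, 5% CO2, one generation; luminescence read-out, lower signal = inhibition.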
HCV inhibitor: blocks hepatitis C virus | Huh7.5.1 HCVcc-Cre infection, luciferase reporter, 44 h | Potency, µM (highest dose often 41.8 µM), most hits filed as inhibitors | AID 651820 | 340,000 tested, 3.4% active
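Cells (1,000/well) were plated 4 h before compound, then infected with HCVcc-Cre virus (~0.5 moi). After 44 h further culture, infection was read as luciferase luminescence following a 15 min substrate incubation at room temperature.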
Pf growth 96h: inhibits malaria parasite growth, 96 h; P. falciparum luciferase reporter growth, 96 h; Potency, µM (top dose mostly 28.7 µM), hits mostly inhibitors; AID 504834; 320,000 tested, 6.9% active
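Readout is luminescence from an integrated firefly luciferase in P. falciparum. Red cells, 2% hematocrit and 0.05% parasitemia final, were cultured with compound through two parasite generations (96 hours) at 37 C, 5% CO2.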
AMA1-RON2 inh: disrupts binding of P. falciparum AMA1 to RON2; AlphaScreen AMA1-biotinylated RON2 peptide binding; Potency, µM (top dose mostly 58.2 µM), hits mostly inhibitors; 360,000 tested, 0.2% active; note: nearly all actives have a fitted effect of over 45% in size
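AMA1 (3D7) with his tag at 25 nM final met compounds first, then biotinylated RON2 peptide at 25 nM; detection used donor plus acceptor beads, 10 µg/mL apiece, read by AlphaScreen after 30 min at room temperature.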
Large screens that a line does not name were inactive. Calls come from the whole dose curve; as a rule, active = well fitted curve in the direction sought with a large enough effect; inconclusive = small, poorly fitted or top-dose-only effect, or another doubt; inactive = no such curve, though single readings can be large; an effect the other way counts as inactive or inconclusive.

Nc1cc(N)nc(SCC(=O)NNC(=O)Cc2ccccc2)n1	none
COc1ccc(CCNCC(O)COc2cccc(Br)c2)cc1OC (centres undefined)	Pf growth 48h inconclusive, Pf growth 96h 9.3µM
COC(=O)[C@]12CCCCC=C1N(Cc1ccc3c(c1)OCO3)C(=O)[C@H](CC(=O)NCC13CC4CC(CC(C4)C1)C3)C2	none (no result: Pf growth 48h, HCV inhibitor, Pf growth 96h)
COc1cc2sc(-c3ccccc3OC)c(-c3ccc(OCCN4CCCCC4)cc3)c2cc1OC	HCV inhibitor 11µM, AMA1-RON2 inh inconclusive (no result: Pf growth 48h, Pf growth 96h)
C=CCNC(=O)N1CCCC(C(=O)c2cccc(OC(C)C)c2)C1 (centres undefined)	Pf growth 96h inconclusive
Cc1ccc2[nH]c(C(=O)Nc3ccc(F)cc3)cc2c1	Pf growth 96h 8.3µM
CCCN1CCCC2Cc3nc(N)ncc3CC21 (centres undefined)	Pf growth 96h 12µM (no result: HCV inhibitor, AMA1-RON2 inh)
O=C(NC1CCCCC1)C1CC(=O)N(Cc2ccccc2)C1 (centres undefined)	none
O=C(CCN1C(=O)S/C(=C\c2ccccc2)C1=O)NC1CCS(=O)(=O)C1 (centres undefined)	Pf growth 96h 12µM
Cc1ccc(S(=O)(=O)Nc2cccc(-c3ccc4nnc(C)n4n3)c2)s1	none
CN(C)/C=C/c1c([N+](=O)[O-])c2ccc(O)cc2n1-c1ccccc1	Pf growth 48h inconclusive, HCV inhibitor inconclusive, Pf growth 96h 10µM
CCCN1CCN(CCCNC(=O)Cn2nc(C)n3c(cc4cc(OC)ccc43)c2=O)CC1	none
COCC1CCCCN1C(=O)C1CCN(c2nc(-c3ccccc3)nc3c2CCC3)CC1 (centres undefined)	Pf growth 48h 9.3µM, HCV inhibitor inconclusive
COc1nc(Nc2ccc(OC)c(Cl)c2)nc(OC)n1	Pf growth 48h 8.3µM, HCV inhibitor inconclusive
CCc1ccc(CNC(=O)Cc2ccc(NC(=O)C3=C(C)OCCS3)cc2)cc1	Pf growth 96h 11.7µM
Cc1c(OCC(=O)N2CCC(C(=O)O)CC2)ccc2c3c(c(=O)oc12)CCC3	HCV inhibitor 0.32µM
CN1/C(=C\C(=O)COC(=O)c2ccco2)C(C)(C)c2ccccc21	none
CC1C(c2ccccc2)N(C)C(c2ccccc2)C(C)C1(O)C#Cc1ccccc1 (centres undefined)	Pf growth 48h 9.28µM
COc1ccc(OC)c(NC(=O)c2cc(-c3cc(C)ccc3O)n[nH]2)c1	Pf growth 48h inconclusive, Pf growth 96h 6.6µM
Cc1cc(SCC(=O)N(C)CC(=O)Nc2ccc(F)cc2)nc2ccccc12	HCV inhibitor inconclusive
OC(CN1CCC(Cc2ccc(F)cc2)CC1)c1ccc(Cl)cc1 (centres undefined)	Pf growth 48h 1.5µM, Pf growth 96h 2.1µM (no result: HCV inhibitor, AMA1-RON2 inh)
Brc1ccc(N/N=C(/N=Nc2nn[nH]n2)c2ccccc2)cc1	Pf growth 48h 3.3µM, HCV inhibitor 5.6µM, Pf growth 96h 1.9µM
CCOc1ccc(C)cc1S(=O)(=O)n1ccc(C)n1	none
CCOC(=O)c1c(NC(=O)c2ccccc2)sc2c1CCc1ccccc1-2	Pf growth 96h inconclusive
c1cn2c(NC3CCCCC3)c(-c3ccc(SC4CCCCC4)cc3)nc2cn1	Pf growth 48h 3.7µM, Pf growth 96h inconclusive
Fc1ccc(NC(=S)N2CCCN(c3ccc(C(F)(F)F)cn3)CC2)c(F)c1	Pf growth 48h 10µM, HCV inhibitor 0.5µM, Pf growth 96h inconclusive
CCN=C(NC#N)SCc1c(F)cccc1Cl	HCV inhibitor inconclusive
CCO[C@H]1OC(C(=O)NCc2nc3ccccc3[nH]2)=C[C@@H](c2csc3ccccc23)[C@@H]1CCCO	Pf growth 48h 10µM, HCV inhibitor 1µM, Pf growth 96h 10µM
CCCOc1ccc(C(=O)Nc2cccnc2)cc1	none
